Assay results published in PubChem BioAssay (NCI).
“And” between values parts separate entries of the source, which are not always exact repeats. Equal entries are not always repeated. This is part of a sample that, as a whole, favours compounds with a hit. Of some 83,000 tested, about 20% had one in any assay.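 Plates (96-well) were seeded with cells, treated with compound at one concentration, and incubated for 48 hours before percent growth was determined.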 The source made the active and inactive calls. The calls were made as follows: active = growth percent below 10; inactive = the rest.

System: MDA-MB-468 breast
Experiment: NCI-60 one-dose screen, 48 h (100 = growth as untreated, 0 = no growth, -100 = all killed)
Conditions: 10 µM unless noted

Row | SMILES | growth
1 | COc1ccc(/C=C/C(=O)NCC(C)O)cc1 (stereo not given) | 94.2% (inactive)
2 | CCCCCCCCCCCCCCn1cc(C2=C(c3coc4ccc(OC)cc34)C(=O)NC2=O)c2ccccc21 | 104% (inactive)
3 | CC1=NN(c2cccc(Cl)c2)C(=O)/C1=C\c1cn(-c2nc(N3CCOCC3)nc(N3CCOCC3)n2)c2ccccc12 | 95.9% (inactive)
4 | CCN1C(=O)N(CC)C2C1NN=c1s/c(=C\c3ccc(F)cc3)c(=O)n12 (stereo not given) | 11.9% (inactive)
5 | CCOC(=O)c1c(Nc2ccccc2)nn2c(N)c(C#N)c(-c3ccc(F)cc3)nc12 | 82.5% (inactive)
6 | COc1ccc(-n2nc(C)c3c(Nc4ccc(NC(=O)Nc5cc(C(F)(F)F)ccc5F)cc4)ncnc32)cc1 | 29.6% (inactive)
7 | C=CCOC(=O)C1=C(C)NC2=C(C(=O)CCC2)C1c1ccc(F)cc1 (stereo not given) | 92.3% (inactive)
8 | Cc1cc(=O)oc2c1ccc1oc(C#N)c(C)c12 | 114% (inactive)
9 | C=C(C[n+]1ccccc1)[C@@H]1CC[C@]2(C(=O)OC)CC[C@]3(C)[C@H](CC[C@@H]4[C@@]5(C)CC[C@H](O)C(C)(C)[C@@H]5CC[C@]43C)[C@@H]12 | 86.3% (inactive)
10 | CCCCCCN1CCN(Cc2ccc(N(CC)CC)cc2)C(=O)C1=O | 22.9% (inactive)
11 | O=[N+]([O-])c1cccc2ccc(N/N=C/c3ccccc3O)nc12 | 4.06% (active) and 89.3% (inactive)
12 | CCCCCc1ccc(S(=O)(=O)Nc2cc(-c3csc(N)n3)ccc2OC)cc1 | 78.7% (inactive)
13 | Cc1ccc(C(NC(=O)c2ccccc2)c2ccc3cccnc3c2O)cc1 (stereo not given) | -26.6% (active)
14 | Cn1ccnc1C(=O)/C=C/c1ccc(NC(=O)Nc2ccc(F)cc2)cc1 | 6.47% (active)
15 | Cc1cc(C)c(C#N)c(Sc2nc(C)c([N+](=O)[O-])c(C)c2C#N)n1 | 46% (inactive)
16 | CN(C)CCCC1(c2ccc(F)cc2)OCc2cc(-c3cc4ccccc4s3)ccc21 (stereo not given) | -8.95% (active)
17 | CCCOc1cc2ccccc2cc1C(=O)Nc1nc(N)c2c(ccc3nccc32)[nH]1 | -64.7% (active)
18 | N#C/C(C(=O)c1ccccc1)=C1/C(=O)Nc2ccc(F)cc21 | 106% (inactive)
19 | COc1ccc(Nc2nnc(-c3ccc(OC)c(OC)c3)o2)cc1 | 90.8% (inactive)
20 | COc1cc(/C=C/C(=O)N2CCN(C(=O)/C=C/c3cc(OC)c(OC)c(OC)c3)CC2)cc(OC)c1OC | 102% (inactive)

Row | SMILES | growth
21 | Nc1ncnc2c1c(-c1ccc(Oc3ccccc3)cc1)nn2CC1SSCC1O (stereo not given) | -24.8% (active)
22 | CC(C)[C@H]1c2[nH]c3ccccc3c2C[C@H]2C(=O)N(CCCCCCC(=O)NO)CC(=O)N12 | 64.2% (inactive)
23 | O=C(Nc1ccc(F)cc1)c1ccccc1 | 98.3% (inactive)
24 | COc1ccc(C2c3ccc4ccccc4c3Oc3ncn(CCCn4ccnc4)c(=N)c32)cc1OC (stereo not given) | 47.5% (inactive)
25 | CNc1ccc(CSc2ccc(Cl)cc2)cc1 | 78.5% (inactive)
26 | O=c1[nH]c2ccc(Cl)cc2cc1CSc1ccccc1Nc1nccc(-c2ccc(Cl)cc2)n1 | 93.3% (inactive)
27 | CCN(CC)CCOc1ccc(-c2nc3cc(Cl)ccc3s2)cc1 | -17% (active)
28 | Nc1c(Cl)cccc1[N+](=O)[O-] | 115% (inactive)
29 | CC(=O)c1sc(Nc2cccc(Nc3nc(C)c(C)s3)c2)nc1C | 55% (inactive)
30 | Cn1cc(-c2csc(-c3cn(C(=O)OC(C)(C)C)c4ccccc34)n2)c2ccnc(Cl)c21 | 44.8% (inactive)
31 | Cn1ccnc1C(=O)/C=C/c1ccc(CC(=O)Nc2ccc(S(F)(F)(F)(F)F)cc2)cc1 | -22.9% (active)
32 | O=C1C=Cc2ncccc2C1=O | 64.5% (inactive)
33 | CCN(CC)c1ccc(-c2cc(-c3cc(OC)c(OC)c(OC)c3)nc(N3CCOCC3)c2C#N)cc1 | 32.9% (inactive)
34 | CC/C(=C/c1cc(OC)ccc1O)c1ccc2cc(OC)ccc2[o+]1 | 45.8% (inactive)
35 | O=C(Nc1ccc(Cl)cc1)Nc1ccc(Oc2nncc3ccccc23)cc1 | -76.2% (active)
36 | CC(C)C(NC(=O)C1(NC(=O)OCc2ccccc2)CCCC1)C(=O)O (stereo not given) | 112% (inactive)
37 | CC[C@]12C=CCN3CC[C@@]4(c5ccc(OC)cc5N(C)[C@H]4[C@@](O)(C(=O)OC)[C@@H]1OC(=O)CCC[P+](c1ccccc1)(c1ccccc1)c1ccccc1)[C@@H]32 | -75.6% (active)
38 | Clc1cccc(Nc2ncnc3ccc(-c4cncc(-n5cnnn5)c4)cc23)c1 | -31.6% (active)
39 | O=C(CN1CCN(c2cc3c(cc2F)c(=O)c(C(=O)O)cn3C2CC2)CC1)Nc1ccc(C(=O)/C=C/c2ccccc2)cc1 | 33.8% (inactive)
40 | NC(N)=Nc1nc2ccccc2n2c1nc1ccccc12 | 35.1% (inactive)
